# Source: PubChem
# HTT cytoprotect: cytoprotection in Huntington HTT-Q103 PC12 cell model | AID 1471 | PC12 HTT-Q103 induced, cytoprotection, ATP luminescence, 40 h | Potency, µM (series often up to 56.4 µM), for inactives: cytoprotection (ATP increase), actives largely listed as activators | 0.14% of 230,000 active; also: potency is read from the fitted curve at half-maximal effect; % of control where 0% means no effect; nearly all actives have a fitted effect of over 45% in size
#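 Readout: ATPlite luminescence (ATP level). Model: stable PC12, inducible Htt exon1 Q103-GFP. Inducer: tebufenozide, 100 nM final. Compounds: dose series. No G418 in medium.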
# IMPase Li cell: membrane-permeable IMPase blocker, potentiated with lithium; CHO-M1 cells, IP1 TR-FRET (IP-One), carbachol + lithium; Potency, µM (highest dose often 59.4 µM), without a hit: at the highest dose activity, negative = IMPase inhibition, hits mostly inhibitors; 0.35% of 210,000 active; AID 1457;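 also: IP1 builds up when IMPase is blocked and the TR-FRET signal falls; potency is read from the fitted curve at half-maximal effect; plate controls were basal vehicle for no effect and high inhibitor control for full effect; nearly all actives have a fitted effect of over 50% in size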
#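 IP1 accumulation measured by competitive TR-FRET in lysed CHO-M1 cells after 30 min compound exposure at 37C, with a small lithium addition to potentiate weak responses. Hill-equation AC50 from ratio and donor-channel data.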
# PNC inhibitor: perinucleolar compartment assembly inhibition | PC3M PTB-GFP, PNC prevalence imaging, 16 h; hits give low values | activity change (PNC), negative = inhibition, % at 10 µM | AID 2417 | 3.1% of 140,000 active;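 active = readout at or below -70, meaning at least 70% loss of cells showing the perinucleolar compartment, a nuclear body marking cancer cells; inconclusive = readout between -30 and a set limit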;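 also: plate controls were DMSO wells for no effect and camptothecin positive control wells for full effect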
#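 Read-out is percentage of cells bearing a perinucleolar compartment, from automated 20x imaging of fixed, Hoechst-stained PC3M PTB-GFP cells. Cells were seeded 4 h, then exposed 16 h to compound (23 nl of library stock) in duplicate plates.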
# HttQ103 aggreg: mutant huntingtin aggregation inhibition. PC12 HttQ103-GFP aggregates, Acumen cytometry, 40 h. Potency, µM (series often up to 46.1 µM), for the others: at the top dose activity change, negative = inhibition, hits mostly inhibitors. 1.1% of 220,000 active. AID 1688; also: potency is read from the fitted curve at half-maximal effect; % is scaled to controls: 0 for no effect and ±100 for the full control effect; nearly all actives have a fitted effect of over 60% in size
#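 Using laser scanning cytometry, GFP-positive aggregates were counted after lysis of PC12 cells induced with 100 nM tebufenozide to express HTT exon 1 Q103–GFP. Compounds were tested in titration.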
# NPSR antag: antagonists of human neuropeptide S receptor cAMP signaling. CHO-NPSR cells, cAMP TR-FRET, antagonist mode. Q6W5P4. AID 1461. 1% of 220,000 active. Potency, µM (series often up to 38.3 µM), for inactives: at the top dose activity change, negative = inhibition, most hits filed as inhibitors; also: potency is read from the fitted curve at half-maximal effect; % is scaled to controls: 0 for no effect and ±100 for the full control effect; nearly all actives have a fitted effect of over 50% in size
# Target sequence (Q6W5P4 whole entry, looked up): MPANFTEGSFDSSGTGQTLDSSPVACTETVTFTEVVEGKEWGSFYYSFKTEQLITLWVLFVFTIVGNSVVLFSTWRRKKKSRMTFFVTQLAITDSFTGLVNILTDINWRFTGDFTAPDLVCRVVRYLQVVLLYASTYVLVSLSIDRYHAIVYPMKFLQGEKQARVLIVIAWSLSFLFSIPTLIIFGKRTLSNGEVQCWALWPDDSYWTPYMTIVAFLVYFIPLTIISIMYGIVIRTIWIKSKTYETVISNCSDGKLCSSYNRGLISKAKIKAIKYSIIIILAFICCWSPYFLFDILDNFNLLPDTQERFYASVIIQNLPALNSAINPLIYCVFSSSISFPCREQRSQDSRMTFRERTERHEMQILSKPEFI
# IMPase cell inh: cell-permeable inhibitors of inositol monophosphatase (IMPase) | P97697 | CHO-M1 cells, IP1 accumulation, HTRF TR-FRET ratio | inhibition (IP1 accumulation), % at 46.1 µM | 120,000 tested, under 10 active; active = well fitted curve in the direction sought with a large enough effect in the signal ratio, not every such curve was filed as active; inconclusive = small, poorly fitted or top-dose-only effect, or a change in a side signal; inactive = no such curve, though single readings can be large or run the other way; the % refers to the signal ratio;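 also: cells stimulated with carbachol in lithium chloride buffer; plate controls were DMSO basal wells for no effect and reference inhibitor wells for full effect; higher means more IMPase inhibition seen as more IP1 and lower FRET ratio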
# Target sequence (P97697 whole entry, looked up): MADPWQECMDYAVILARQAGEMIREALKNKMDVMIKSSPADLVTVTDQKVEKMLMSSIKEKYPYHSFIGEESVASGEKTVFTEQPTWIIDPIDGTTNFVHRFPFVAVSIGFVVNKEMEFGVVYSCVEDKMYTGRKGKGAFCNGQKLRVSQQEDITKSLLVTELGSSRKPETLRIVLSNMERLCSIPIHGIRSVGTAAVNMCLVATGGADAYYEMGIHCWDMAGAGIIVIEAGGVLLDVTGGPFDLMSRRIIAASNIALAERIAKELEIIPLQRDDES
#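 In this qHTS, compounds (final up to 46 uM) act on CHO-M1 cells that are then activated through the M1 receptor with carbachol, in pH 7.4 buffer containing 50 mM LiCl, for 30 min. IP1 accumulation is quantified by the IP-One immunoassay.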
# * = called active by the depositor; ? = inconclusive; nt = no result given; [ ] = another dose, or the depositor's remark. Most compounds without a hit are left out; they make up all but 3.4% or so of the library. Unless noted, calls follow the shape of the dose curve; as a rule, active = well fitted curve in the direction sought with a large enough effect; inconclusive = small, poorly fitted or top-dose-only effect, or another doubt; inactive = no such curve, though single readings can be large; an effect the other way counts as inactive or inconclusive.
SMILES,HTT cytoprotect,IMPase Li cell,PNC inhibitor,HttQ103 aggreg,NPSR antag,IMPase cell inh
COc1ccc(NC(=O)c2cccs2)cc1,-8%[1.9 µM],5%,-18,-4%,-1%[46.1 µM],6
CCc1ccc(Nc2nnc(-n3nc(C)cc3C)c3ccccc23)cc1,nt,nt,nt,nt,nt,-7
COc1cc(NCCCCCCCN)c2ncccc2c1,-91%[10 µM],20%,?,1.8µM*,18%[46.1 µM],13
Cc1ccc(/C=C2\SC(=S)N(c3cccnc3)C2=O)o1,-14%[10 µM],nt,nt,-8%[9.22 µM],-23%,nt
Oc1ccc2ccccc2c1/C=N/Nc1ccccc1,42%[10 µM],1%,62,?,1%,-1
COC(=O)c1cnn2c(C)c(Cc3cccc(F)c3)c(C)nc12,-9%,0%,-88*,-1%,-2%[46.1 µM],-16
COc1ccc(CCN2C(=O)C3C4C=CC(C3C2=O)C2C(=O)N(CCc3ccc(OC)c(OC)c3)C(=O)C42)cc1OC (stereo not drawn),-57%[10 µM],-38%[38.3 µM],-15,10µM*,-14%[46.1 µM],8
CCN1CCN(c2cc3c(cc2F)c(=O)c(C(=O)O)cn3C2CC2)CC1,-40%,7%,-115*,-2%,-21%,nt
O=C(NCc1cccnc1)/C(=C/c1ccc(-c2ccc(Cl)cc2)o1)S(=O)(=O)c1ccccc1,-97%,17%[38.3 µM],31,?,10µM*,16
CC1(C)CC(NC(=O)C23CCC(C)(C(=O)C2=O)C3(C)C)CC(C)(C)N1 (stereo not drawn),-34%,0%,nt,-10%,34%,nt
COc1ccc(NC(=O)N2CCc3nc(COc4ccccc4)c4c(c3C2)CO[C@@H](C)C4)cc1,-7%[10 µM],-12%,nt,nt,nt,nt
COc1ccc(S(=O)(=O)Cc2ccc(C(=O)N3CCC(C(N)=O)CC3)o2)cc1,-11%,-2%[38.3 µM],-85*,-21%,11%[46.1 µM],-4
COC(=O)C1=C(C)NC(C)=C(C(=O)OCCCN2CCC(c3ccccc3)(c3ccccc3)CC2)[C@H]1c1cccc([N+](=O)[O-])c1,?,16%,nt,nt,nt,6
C=CCNC(=O)COc1cc(C)cc(C)c1C,-28%,-1%,nt,2%,7%,nt
CCCCN(c1ccccc1)c1ncnc(N)c1[N+](=O)[O-],13%,12%[38.3 µM],3,7.1µM*,-6%[46.1 µM],5
CC(=O)c1cccc(NC(=O)c2nc(-c3ccccc3)oc2C)c1,-25%,5%,nt,2%,-5%,nt
Cc1ccc(N)c2c1OCCC2=O,nt,-5%,-118*,-12%,18%,nt
CCCCNC(=O)N(C)c1nc2ccccc2s1,5%[10 µM],11%,nt,-9%[9.22 µM],26%,nt
O=C(Nc1ccc2nn(-c3ccccc3)nc2c1)c1ccco1,-9%[10 µM],-15%,-100*,2%,-13%[46.1 µM],-1
C/C(=N\NC(=O)c1ccccc1)c1nc2ccccc2n1C,nt,11%,-19,11µM*,9%,nt
Nc1ccccc1-n1cccc1,-8%[10 µM],nt,nt,-12%[9.22 µM],-4%,nt
COc1cc(OC)cc(-n2nnnc2SCC(=O)Nc2ccc(C(C)=O)cc2)c1,16%,3.5µM*,43,-11%,9%[46.1 µM],-5
O=C(c1csnn1)N1CCC2(CCCN(c3ccncc3)C2)CC1,?,25%,nt,nt,nt,nt
CN(C)CCCN1c2ccccc2Sc2ccc3ccccc3c21,-5%[10 µM],21%,nt,nt,nt,nt
Cc1ccc2c(c1)c1ccc3c(c1n2C)C(=O)C=CC3=O,-11%[10 µM],nt,nt,?,7.9µM*,nt
SMILES,HTT cytoprotect,IMPase Li cell,PNC inhibitor,HttQ103 aggreg,NPSR antag,IMPase cell inh
CCOc1ccc(OCC)c(NC(=O)c2ccc(CNc3c(N4CCOCC4)c(=O)c3=O)cc2)c1,3.2µM*,14%[38.3 µM],?,?,-12%[46.1 µM],1
COC(=O)CSc1nc2sc3c(c2c(=O)[nH]1)CCC3,-6%[10 µM],nt,nt,-8%[9.22 µM],21%,nt
COCCCNc1c2c3c(cccc3[nH]c1=O)C(=O)c1ccccc1-2,-40%,-12%[38.3 µM],?,10µM*,-12%[46.1 µM],-3
O=C(O)[C@@H]1[C@@H]2C[C@@H]3[C@@H](OC(=O)[C@@H]31)[C@H]2Br,-19%[10 µM],6%,nt,nt,nt,nt
CC(=O)N1CCN(c2ccc(Nc3ncnc4c3oc3ccccc34)cc2)CC1,-68%,26%[38.3 µM],-13,18µM*,?,27
Cc1cc([N+](=O)[O-])cnc1N1CCOCC1,nt,-4%,-114*,7%,5%,nt
COc1cc(C(=O)N2CCN(c3cccc(C)c3C)CC2)cc(OC)c1OC,-51%,14%,-122*,3%,?,-9
NC(=O)CSc1nnc(CSc2ncccn2)n1-c1ccccc1,10%,-3%,nt,-2%,18%,nt
COC(=O)c1cc(=O)n(CCc2ccccc2)c(=Nc2ccc(F)cc2)s1,-23%[10 µM],40%[38.3 µM],-83*,-19%,10µM*,16
COC(=O)C1=C(C)NC(C)=C(C(=O)OCCN(C)Cc2ccccc2)[C@@H]1c1cccc([N+](=O)[O-])c1,-17%[1.9 µM],nt,nt,nt,nt,17
C=CCN=C(CC)C1=C(O)CCCC1=O,-10%[0.074 µM],nt,-109*,18%,2%[46.1 µM],2
O=C1CCC=C1[C@@H](O)CCc1ccccc1,-1%[10 µM],nt,nt,nt,nt,nt
CC1(C)OC(=O)NC1=O,4%,-2%,nt,23%,nt,0[20.6 µM]
COC(=O)[C@H](CC(C)C)NC(=O)NCCC1=CCCCC1,10%[10 µM],nt,nt,-7%[9.22 µM],-15%,nt
O=C(O)c1cccnc1SC1CC(=O)N(c2ccc(OC(F)F)cc2)C1=O (stereo not drawn),1%[10 µM],nt,nt,7%[9.22 µM],-3%,nt
CCCC(=O)O[C@]1(C(=O)COC(C)=O)CC[C@H]2C3C[C@H](F)C4=CC(=O)C=CC4(C)[C@@]3(F)[C@@H](O)CC21C (stereo partly drawn),7%,nt,nt,8%,nt,nt
CCC(=NCCc1c(C)[nH]c2ccc(OC(F)(F)F)cc12)C1=C(O)CC(c2ccccc2)CC1=O (stereo not drawn),-63%,?,nt,-17%,10µM*,nt
COc1ccc(O[C@H]2C=C[C@@H](c3ccccc3)O[C@H]2COC(=O)CC/C(C)=N\OC[C@@H](O)COCc2ccco2)cc1,-42%[10 µM],nt,nt,nt,nt,nt
O=P(O)(O)C(O)(Cn1ccnc1)P(=O)(O)O,-37%,2%,nt,12%,nt,nt
CCCCn1c(=S)[nH]c2c(oc3ccc(Cl)cc32)c1=O,16%[10 µM],10µM*,48,?,-57%,-23
Cc1nc2c(nnn2Cc2ccccc2)c(=O)[nH]1,13%,-2%,nt,20%,27%,nt
O=C(Cc1ccc(Cl)cc1)Nc1ccc(N2CCN(C(=O)c3ccco3)CC2)c(Cl)c1,-4%[0.074 µM],-2%[38.3 µM],-1,10µM*,?,9
O=C(CS(=O)(=O)Cc1ccccc1)Nc1nc2c(s1)CCCC2,5%,21%[38.3 µM],?,0%,-16%[46.1 µM],5
COC(=O)CN(C)C(=O)CC1C(=O)NCCN1CC(C)(C)C (stereo not drawn),1.1µM*,1%,nt,?,0%,nt
COc1cccc(OC)c1C(=O)N1CCN(S(=O)(=O)c2ccccc2)CC1,2%[10 µM],38%[38.3 µM],-99*,-15%,-5%[46.1 µM],1
CCCCNc1nc(C)nc2c1nc(-c1ccccc1)n2CCCN(C)C,-2%,1%,nt,nt,nt,nt
